Lassa entry inh – inhibitors of Lassa virus binding or cell entry; Potency, µM (top dose mostly 37.9 µM), for the others: at the highest dose activity change, negative = inhibition, most hits filed as inhibitors; Lassa virus pseudotype entry inhibition, cell reporter; 1.2% of 300,000 active; calls by dose curve; tested in HEK293 cells; also: potency is read from the fitted curve at half-maximal effect; nearly all actives have a fitted effect of over 50% in size
VACV mCherry inh – vaccinia inhibition (mCherry reporter); Potency, µM (doses to about 36.5 µM), inactives show at the top dose activity change, negative = inhibition, hits mostly inhibitors; 0.63% of 310,000 active; Vaccinia virus mCherry reporter infection, fluorescence; calls by dose curve; tested in A549 cells; also: potency is read from the fitted curve at half-maximal effect; nearly all actives have a fitted effect of over 35% in size
HCMV inh – human cytomegalovirus inhibition. HFF cells, HCMV-luciferase reporter, 72 h; hits give low values. activity change, negative = inhibition, % at 57.5 µM. 4.5% of 410,000 active. AID 1259415; in the data active = activity change below about -60%; inconclusive = no clear call, values can overlap the other calls; inactive = above about -39%
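HFF cells seeded 16 h at 37C, treated with compounds, infected with luciferase-reporter HCMV at MOI 1 PFU/cell; luciferase read at 72 h post infection, normalized to buffer-only and Salinomycin controls.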
MARV entry inh – inhibitors of Marburg virus binding or cell entry; Marburg virus pseudotyped entry inhibition, cell reporter; Potency, µM (highest dose often 37.8 µM), for the others: top-dose activity change, negative = inhibition, usual class: inhibitors; 1.8% of 300,000 active; calls by dose curve; tested in HEK293 cells; also: potency is read from the fitted curve at half-maximal effect
Vaccinia Venus – vaccinia inhibition (Venus reporter); 0.46% of 330,000 active; AID 720580; Vaccinia virus Venus reporter expression, fluorescence; Potency, µM (top dose mostly 36.5 µM), without a hit: at the highest dose activity change, negative = inhibition, usual class: inhibitors; calls by dose curve; tested in A549 cells; also: potency is read from the fitted curve at half-maximal effect; nearly all actives have a fitted effect of over 30% in size
FMDV antiviral – foot and mouth disease virus antiviral activity; 1.2% of 410,000 active; FMDV antiviral cell-based qHTS; Potency, µM (titrated, usually from 57.9 µM), for inactives: top-dose activity change, negative = inhibition, usual class: inhibitors; calls by dose curve; tested in HEK293T cells; also: read-out not given here; potency is read from the fitted curve at half-maximal effect; nearly all actives have a fitted effect of over 45% in size
Active calls of the source: *; i = inactive; ? = inconclusive; · = no result given; + = active, no number; [ ] = dose if it differs, or a comment. The list is not random: actives were taken first. Their share in the collection is about 6.5%. % is scaled to controls: 0 for no effect and ±100 for the full control effect.

SMILES | Lassa entry inh | VACV mCherry inh | HCMV inh | MARV entry inh | Vaccinia Venus | FMDV antiviral
Cc1ccc(C)n1C1C(=O)N(Cc2ccc(C(C)C)cc2)c2ccc(F)cc21 (stereo not given) | · | · | 27 | · | · | ·
COc1ccc(C2=NN(C(=O)CCC(=O)O)C(c3ccc(OC)c(OC)c3)C2)cc1 (stereo not given) | 17% | -5% | -102* | 6% | -8% | -12%
CO[C@H]1CN(C)C(=O)c2ccc(NS(=O)(=O)c3ccccc3F)cc2OC[C@H](C)NC[C@@H]1C | · | i | 7 | · | -9% | -7%
Brc1ccc(-c2nc(-c3ccccn3)no2)o1 | 8.9µM* | i | -6 | 7.9µM* | -25% | -59%
CC(C)c1c(C(=O)NCc2ccncc2)cnn1-c1nccc(-c2cccs2)n1 | · | -8% | · | · | -6% | 3%
CN(Cc1cnc2nc(N)nc(N)c2n1)c1ccc(C(=O)NC(CCC(=O)O)C(=O)O)cc1C(F)(F)F (stereo not given) | ? | 0.32µM* | -97* | -67% | 1.1µM* | -29%
O=C(/C=C/c1ccc2c(c1)OCO2)c1c(O)n(CCC2=CCCCC2)c(=O)[nH]c1=O | -12% | i | -12 | 2% | -8% | ?
COC(=O)CC1(CC(N)=O)SCCS1 | -1% | i | -35 | 10% | -7% | -9%
COc1ccc2c(c1)c(CCN1CCOCC1)c(C)n2C(=O)c1cccc(Cl)c1Cl | 23µM* | · | · | ? | · | ·
COc1ccc(C(=O)O/N=C(\N)c2ccccc2)c(OC)c1 | ? | 2% | -78* | 1.5µM* | -16% | -36%
Cc1ccc2sc(NC(=O)CSc3nc(C)cc(C)c3C#N)nc2c1 | ? | · | 56 | ? | · | 55%
Cc1oc2ccc(O)c(CN(C)C)c2c1C(=O)c1ccccc1 | ? | -21% | 10 | 11µM* | -23% | 0%
CC1(C)CC2CC(C)(CN2C(=O)COC(=O)c2ccccc2C(F)(F)F)C1 (stereo not given) | · | · | + | · | · | -6%
CC(=O)NC(CC(=O)Nc1ccc(S(=O)(=O)N2CCCC2)cc1)c1ccccc1 (stereo not given) | -3% | · | 14 | -3% | · | -19%
Cc1ccc(Cl)cc1NC(=O)C1CCN(C(=O)c2cnn(-c3ccccc3)c2-n2cccc2)CC1 | 3%[46.1 µM] | -20% | -12 | ? | -10% | ?
CN(C)CCC=C1c2ccccc2C=Cc2ccccc21 | 8.2µM* | -9% | 14 | 6.5µM* | -16% | -26%
C[n+]1ccc(/C=C/c2c[nH]c3ccc(F)cc23)cc1 | · | · | -97* | · | · | ?
CCC(=O)Nc1ccc2nc(SCCOc3cccc(C)c3)sc2c1 | -12%[46.1 µM] | -5% | -64* | -2%[46.1 µM] | -12% | -25%
CC1=NOC(=O)/C1=C/c1ccc(O)cc1 | 2% | -18% | -12 | 4%[46.1 µM] | -6% | -10%
Cc1cc(C(=O)NC2CCCc3c2cnn3-c2ccc(C)c(C)c2)n(C)n1 (stereo not given) | · | · | -99* | · | · | ?
N#C/C(=C\C=C\c1ccccc1)C(=O)N1CCCC1 | 3% | 2% | ? | -8%[46.1 µM] | -2% | -20%
COc1ccc(N(C(=O)CCl)C(C(=O)NCCc2ccccc2)c2cccs2)cc1Cl (stereo not given) | 26µM* | ? | -103* | ? | 10µM* | 20µM*
CCOC(=O)CSC1=C(C#N)C(=O)NC(c2ccc(OC)c(OC)c2)S1 (stereo not given) | 3% | -17% | 7 | 12% | -13% | 28µM*
COc1cc(=O)n2c(c1C(=O)N(C)Cc1nonc1C)CCN(Cc1ccccc1Cl)CC2 | · | -7% | · | · | 4% | -14%
COC(=O)c1cc2oc(C)cc2n1CC(=O)Nc1cc(Cl)ccc1OC | · | -21% | 13 | ? | -13% | -15%
COCc1c(C(=O)N2CCCC(C)C2)cnn1-c1nccc(-c2cc(C)sc2C)n1 (stereo not given) | · | -5% | · | · | -3% | 26%
Cn1c2c(c(=O)n(C)c1=O)[C@](NC(=O)c1cccs1)(C(F)(F)F)C(=O)N2 | · | · | · | 14% | · | ·
Cc1ccc(S(=O)(=O)N2[C@@H](CO)CO[C@H]2CC(=O)c2ccc(F)cc2)cc1 | · | -14% | -16 | · | -8% | -2%
COc1ccccc1/C=N/NC(=O)CNC(=O)c1ccc(S(=O)(=O)N2CCCC2)cc1 | -1%[46.1 µM] | -3% | -20 | 14%[46.1 µM] | -12% | -4%
CN(C)CCNC(=O)c1cc2c(s1)-c1ccc(Cl)cc1SC2 | · | ? | -100* | · | 3.5µM* | ?

Screening results: PubChem BioAssay, National Center for Advancing Translational Sciences (NCATS)
